{"source": "PubChem BioAssay (NCATS)", "note": "Inconclusive results are not listed. Calls of active or inactive are those of the source. Calls come from the whole dose curve. % is set by controls: 0 for no effect and ±100 for the full control effect; potency is the fitted concentration of half-maximal effect."}
{"test": "Validation screen for inhibitors of Lassa infection (AID 463096)", "settings": "Lassa virus infection, cell-based; series mostly up to 46.1 µM; activity change, negative = inhibition: at the top concentration"}
{"smiles": "CC1=C(/C=C/C(C)=C/C=C/C(C)=C/C(=O)Nc2ccc(O)cc2)C(C)(C)CCC1", "activity change, negative = inhibition": "-44% (inactive)"}
{"smiles": "COc1ccc(Cl)cc1C(=O)NCCc1ccc(S(=O)(=O)NC(=O)NC2CCCCC2)cc1", "activity change, negative = inhibition": "-13.1% (inactive)"}
{"smiles": "COc1ccccc1OCC(O)CN1CCN(CC(=O)Nc2c(C)cccc2C)CC1", "note": "(configuration not stated)", "activity change, negative = inhibition": "-0.707% (inactive)"}
{"smiles": "Nc1nc2c(ncn2COC(CO)CO)c(=O)[nH]1", "activity change, negative = inhibition": "3.28% (inactive)"}
{"smiles": "CC[N+](C)(C)c1cccc(O)c1", "activity change, negative = inhibition": "-14.6% (inactive)"}
{"smiles": "Clc1ccc(C(c2ccccc2Cl)C(Cl)Cl)cc1", "note": "(configuration not stated)", "activity change, negative = inhibition": "-9.72% (inactive)"}
{"smiles": "NC(=O)NO", "activity change, negative = inhibition": "-12.9% (inactive)"}
{"smiles": "COC(=O)Nc1nc2ccc(C(=O)c3cccs3)cc2[nH]1", "activity change, negative = inhibition": "-32% (inactive)"}
{"smiles": "Cc1cccc(C)c1OCC(C)N", "note": "(configuration not stated)", "activity change, negative = inhibition": "30.4% (inactive)"}
{"smiles": "O=c1n(CCCN2CCN(c3cccc(Cl)c3)CC2)nc2ccccn12", "activity change, negative = inhibition": "1.15% (inactive)"}
{"smiles": "NS(=O)(=O)c1cc2c(cc1Cl)NC=NS2(=O)=O", "activity change, negative = inhibition": "7.75% (inactive)"}
{"smiles": "COc1cc(Cc2cnc(N)nc2N)cc(OC)c1OC", "activity change, negative = inhibition": "34.4% (inactive)"}
{"smiles": "O=C1c2c(O)ccc(O)c2C(=O)c2c(NCCNCCO)ccc(NCCNCCO)c21", "Potency": "282 nM (active)"}
{"smiles": "CC(COc1ccccc1)N(CCCl)Cc1ccccc1", "note": "(configuration not stated)", "activity change, negative = inhibition": "1.94% (inactive)"}
{"smiles": "CN(C)CCOC(C)(c1ccccc1)c1ccccn1", "note": "(configuration not stated)", "activity change, negative = inhibition": "29.4% (inactive)"}
{"smiles": "Cc1oncc1C(=O)Nc1ccc(C(F)(F)F)cc1", "activity change, negative = inhibition": "-49.4% (inactive)"}
{"smiles": "CN(C)c1nc(N(C)C)nc(N(C)C)n1", "activity change, negative = inhibition": "29.8% (inactive)"}
{"smiles": "NC[C@H](O)c1ccc(O)c(O)c1", "activity change, negative = inhibition": "37.9% (inactive)"}
{"smiles": "CC(C)NCC(O)c1ccc(O)c(O)c1", "note": "(configuration not stated)", "Potency": "inactive"}
{"smiles": "N=c1nc(N2CCCCC2)cc(N)n1O", "activity change, negative = inhibition": "0.884% (inactive)"}
{"smiles": "CC(C)(C(=O)O)c1ccc(C(O)CCCN2CCC(C(O)(c3ccccc3)c3ccccc3)CC2)cc1", "note": "(configuration not stated)", "activity change, negative = inhibition": "-3.89% (inactive)"}
{"smiles": "CC(=O)Nc1nnc(S(N)(=O)=O)s1", "activity change, negative = inhibition": "-15.1% (inactive)"}
